# Laboratory results: PubChem BioAssay (EPA / NIEHS)
# Results filed as inconclusive are left out. Activity calls are given as the source filed them. Rule for the calls, unless noted: active = hit-call score of the fitted dose curve at least 0.9, where 1 is the maximum; inactive = score below 0.9.
# Assays:
# [1] = tested on: Brachyury (BRA) Protein Expression, Deisenroth Lab, TBXT (gene 6862); test: CCTE_Deisenroth_DEVTOX-GLR_Pluri_BRA: CCTE's DevTox GLR-Pluri Assay Evaluation of Brachyury (BRA) Protein Expression, Deisenroth Lab (AID 2284429; active = hit-call score of the fitted dose curve at least 0.9, where 1 is the maximum)
# Outline: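 Human pluripotent RUES2-GLR cells, seeded 24 h, were differentiated 48 h in defined media with two chemical doses at 24-h intervals (10-point, 1 nM - 200 uM). Readout: percent BRA+ cells by fluorescent reporter imaging, minus 0.2% DMSO control.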
# [2] = CCTE_Deisenroth_DEVTOX-GLR_Pluri_CellCount: Viability Assessment in CCTE's DevTox GLR-Pluri Assay Evaluation of Total Cell Counts, Deisenroth Lab (AID 2284430)
# Outline: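 RUES2-GLR human pluripotent cells, seeded 24 h, then differentiated 48 h with two chemical exposures 24 h apart; 10-point series 1 nM - 200 uM. Fixed, nuclear-stained, imaged (5 fields/well); nuclei count as % change vs 0.2% DMSO.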
# TTR (gene 7276) = test: CCTE_GLTED_hTTR_0.125uM: CCTE's human Transthyretin (hTTR) Inhibition Assay, with 0.125uM TTR, Great Lakes Toxicology and Ecology Division (GLTED) Lab (AID 2284431);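 note: hits lower the fluorescence signal relative to DMSO baseline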
# Outline: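 TTR at 0.125uM incubated 2 h with test chemical; displacement of bound ANSA read by fluorescence (ex 380, em 475). Activity is signal loss versus DMSO baseline.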
smiles,measurement,setting,value
CC(C)(c1ccc(O)cc1)c1ccc(O)cc1,AC50,[1],38.4 µM (active)
same,AC50,[2],19.7 µM (active)
same,AC50,TTR (gene 7276),7.82 µM (active)
CC(C)CCCCCCc1ccc(O)cc1,AC50,TTR (gene 7276),1.87 µM (active)
O=C(O)C1(C(=O)Nc2ccc(Cl)cc2Cl)CC1,AC50,TTR (gene 7276),8.06 µM (active)
CCCN(CCC)c1c([N+](=O)[O-])cc(C(F)(F)F)c(N)c1[N+](=O)[O-],AC50,TTR (gene 7276),0.348 µM (active)
COC(=O)c1ccc(I)cc1S(=O)(=O)NC(=O)Nc1nc(C)nc(OC)n1,AC50,TTR (gene 7276),1.8 µM (active)
N#CSCSc1nc2ccccc2s1,AC50,TTR (gene 7276),10.1 µM (active)
CCCCC(CC)COC(=O)c1ccccc1C(=O)O (centres undefined),AC50,[1],70.4 µM (active)
same,outcome,[2],inactive
same,AC50,TTR (gene 7276),1.44 µM (active)
O=C(Nc1ccc([N+](=O)[O-])cc1Cl)c1cc(Cl)ccc1O,AC50,TTR (gene 7276),0.633 µM (active)
OB(O)O,outcome,[1],inactive
same,outcome,[2],inactive
